# Assay results from PubChem BioAssay (NCATS).
# Where “and” joins values, the source holds several entries; their conditions need not be identical. Identical values can stand only once. Inconclusive results are not listed. A call without a number means that no potency is given here. Calls of active or inactive are those of the source. Unless noted, calls follow the shape of the dose curve; as a rule, active = well fitted curve in the direction sought with a large enough effect; inconclusive = small, poorly fitted or top-dose-only effect, or another doubt; inactive = no such curve, though single readings can be large; an effect the other way counts as inactive or inconclusive.
# Legend:
# [1] = AP1 Signaling Pathway (AID 357; active = well fitted curve in either direction with a large enough effect, not every such curve was filed as active); settings: ME-180 AP-1-bla reporter, EGF-induced, beta-lactamase ratio, 5 h
# How it was run: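 Titration-series screen for positive or negative modulators of EC50 EGF-induced signaling in ME-180 cells carrying an AP-1-driven beta-lactamase reporter. After 5 hours at 37 degrees Celsius, CCF4 460nm/530nm emission ratio gave %Activity; AC50 values derived.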
# [2] = molecular target: Cytochrome P450 1A2 (Homo sapiens) (UniProt P05177); assay: p450-cyp1a2 (AID 410; calls by dose curve; also: potency is read from the fitted curve at half-maximal effect); settings: recombinant CYP1A2, luciferin-ME demethylation, luminescence; series mostly up to 57 µM
# How it was run: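 20nM CYP1A2 with 100uM Luciferin-ME (at Km) in 100mM KPO4; compound preincubated 10 min, NADPH regeneration added, 60 min at room temperature. Luciferin quantified by luminescence after detection reagent; normalized to 57 uM furafylline.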
# [3] = NFAT Signaling Pathway (AID 444; active = well fitted curve in either direction with a large enough effect, not every such curve was filed as active;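 also: carbachol stimulus at about its EC50 of 1 µM final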); settings: Jurkat NFAT-bla M1, carbachol, beta-lactamase ratio, 5 h
# How it was run: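 Jurkat cells carrying an NFAT-driven β-lactamase reporter and co-transfected muscarinic M1 receptor were treated with compound plus carbachol (1 uM final, an EC50 level) for 5 h at 37 °C. CCF4 loading followed for 1 h at RT; 460/530 nm ratio gave %activity.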
# [4] = Stat Signaling Pathway (AID 446; active = well fitted curve in either direction with a large enough effect, not every such curve was filed as active;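 also: ME-180 cervical cancer cells given 40 pM IL-6 alongside compound; SIE-controlled beta-lactamase reporter measured as 460/530 nm FRET emission ratio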); settings: ME-180 SIE beta-lactamase reporter, IL-6 stimulated, 5 h
# How it was run: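 Reporter line: ME-180 cervical carcinoma, SIE-beta-lactamase. Treatment: compound with 40 pM IL-6, 5 hrs, 37 C, in low-serum OPTI-MEM with 10 mM HEPES pH 7.3. Detection: 460/530 nm fluorescence.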
# [5] = molecular target: Glucocorticoid receptor (Homo sapiens) (UniProt P04150); assay: GR-GFP Redistribution (AID 450;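 active = compounds whose dose series gives a full or clear partial fitted curve of increased nuclear translocation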; also: potency is read from the fitted curve at half-maximal effect); settings: U2OS GR-GFP nuclear translocation, laser cytometry, 2 h
# [6] = molecular target: Glucocorticoid receptor (Homo sapiens) (UniProt P04150); assay: GR-EFC Redistribution (AID 451; calls by dose curve; also: potency is read from the fitted curve at half-maximal effect); settings: CHO-K1 GR-EFC translocation, beta-gal luminescence, 2 h
# How it was run: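 CHO-K1 cells stably expressing nuclear-localized β-gal enzyme acceptor and GR fused C-terminally to the enzyme donor fragment; ligand-driven nuclear translocation restores β-gal by complementation. Compounds titrated up to 46 uM final, 2 h at 37 °C; luminescence read.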
# [7] = molecular target: Mitogen-activated protein kinase 10 (Mus musculus) (UniProt Q61831); assay: JNK3 AlphaScreen Assay (AID 530; active = well fitted curve in either direction with a large enough effect, not every such curve was filed as active;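 also: kinase came from lysate of stimulated human HepG2 cells; signal reports phosphorylation of biotinylated GST-cJun 1-79 at Ser73 with 10 µM ATP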); settings: JNK3 lysate, c-Jun phosphorylation; series mostly up to 57.1 µM
# How it was run: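 Inhibitors reduce antibody binding to phosphorylated biotin-cJun, lowering AlphaScreen luminescence. Lysates from HepG2 cells pre-activated by IL-1beta plus TNF-alpha supplied JNK3; compounds were titrated.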
# [8] = molecular target: 3',5'-cyclic-AMP phosphodiesterase 4B (Homo sapiens) (UniProt Q07343); assay: qHTS Assay for Inhibitors of PDE-IV (AID 607; active = well fitted activation curve with a large enough effect in the main read-out, with a control signal flat, not every such curve was filed as active); settings: HEK293 ACTOne CNG channel cells, membrane potential fluorescence; series mostly up to 22.9 µM
# How it was run: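 Cell-based read-out of cAMP via a modified cyclic nucleotide-gated channel and membrane potential dye (535/590 nm) in HEK293 cells expressing PDE4 endogenously. Compounds tested up to 22.9 uM final; 100 uM RO 20-1724 reference.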
# [9] = qHTS Assay for Lipid Storage Modulators (AID 1519; calls by dose curve); settings: Drosophila S3 cells, BODIPY lipid droplet/cell ratio, laser cytometry, cells loaded with oleic acid
# How it was run: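 Cells seeded at 5,000 per well were treated with compounds over a concentration series and loaded with oleic acid (400 uM, as added). Lipid droplet fluorescence (488 nm excitation, 500-530 nm channel) was read by laser-scanning cytometry and normalized to 20 uM Triacsin C.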
# [10] = molecular target: DNA dC->dU-editing enzyme APOBEC-3G (Homo sapiens) (UniProt Q9HC16); assay: qHTS for inhibitors of Vif-A3G interactions: Validation (AID 588379); settings: Vif-A3G protein interaction assay; series mostly up to 46.1 µM
# How it was run: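 HeLa cells stably expressing Vif and A3G-eYFP, 700 cells/well, incubated overnight at 37 deg C, then exposed to compound overnight at 37 deg C. Inhibition of Vif-mediated degradation read as increased yellow fluorescence (Ex 488/Em 500-530) by laser-scanning cytometry.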
# [11] = test system: Zika virus NS2B-NS3 protease; assay: Primary screen GU AMC qHTS for Zika virus inhibitors (AID 1347154); settings: Zika NS2B-NS3 unlinked protease, AMC fluorogenic substrate; series mostly up to 54.1 µM; also: nearly all actives have a fitted effect of over 70% in size
# How it was run: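 Unlinked Zika NS2B hydrophilic domain/NS3 protease domain noncovalent complex (25 nM final) in 10 mM Tris-HCl pH 8.0, 0.01% Tween 20, with AMC peptide substrate. Fluorescence (ex 340, em 450 nm) change over 15 min, room temperature; percent inhibition fitted to 4-parameter Hill equation.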
# [12] = Primary qHTS for small molecule stabilizers of the endoplasmic reticulum resident proteome: Secreted ER Calcium Modulated Protein (SERCaMP) assay (AID 1508630); settings: SH-SY5Y GLuc-SERCaMP (Gaussia luciferase released on ER calcium loss) secretion, thapsigargin, luminescence; series mostly up to 38.4 µM
# How it was run: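 GLuc-SERCaMP-expressing SH-SY5Y cells, pretreated 16 h with compound, are challenged with thapsigargin to empty ER calcium stores; after 4 h, coelenterazine is added directly to the medium and luminescence is imaged.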
# [13] = molecular target: Guanine nucleotide-binding protein G(i) subunit alpha-1 (Homo sapiens) (UniProt P63096); assay: qHTS Assay for Inhibitors of RGS12 GoLoco Motif Activity (Green Fluorophore) (AID 879); settings: Galphai1/FITC-RGS12 GoLoco peptide, fluorescence polarization; series mostly up to 57.1 µM;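 also: negative values mean loss of peptide binding seen as reduced polarization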
# How it was run: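 Fluorescence polarization assay: 50 nM Gαi1 with 10 nM FITC-labeled RGS12 GoLoco peptide in 10 mM Tris pH 7.5, 150 mM NaCl, 0.1 mM GDP, 0.05% NP40, 10 min at room temperature with compound.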
# [14] = molecular target: Cytochrome P450 3A4 (Homo sapiens) (UniProt P08684); assay: qHTS Assay for Activators of Cytochrome P450 3A4 (AID 885); settings: recombinant CYP3A4, Luciferin-PPXE luminescence, 60 min; series mostly up to 57.1 µM; also: nearly all actives have a fitted effect of over 65% in size
# How it was run: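 Signal was normalized against complete inhibition by 57 uM ketoconazole. The reaction used 20nM CYP3A4 with 25uM Luciferin-PPXE, 10-min compound preincubation and a 60-min NADPH-supported step at RT.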
# [15] = qHTS Assay for Identification of Small Molecule Agonists for Thrombopoietin (TPO) Signaling Pathway (AID 917); settings: TPO signaling pathway reporter cells, agonist qHTS, stimulated with TPO at its EC50; series mostly up to 38.5 µM
# How it was run: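 IL-3-dependent murine pro-B Ba/F3 cells, stably transfected with human TPO receptor and GpIIb-promoter luciferase, are incubated 24 hrs at 37 C with test compound and 26 pM TPO; luciferase signal is read after 10 min at room temperature.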
# [16] = molecular target: Pyruvate kinase (Leishmania mexicana) (UniProt Q27686); assay: qHTS Validation Assay for Inhibitors of Leishmania Mexicana Pyruvate Kinase (AID 945); settings: purified L. mexicana pyruvate kinase, enzyme activity, E451W mutant enzyme; series mostly up to 57.5 µM
# How it was run: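 Compounds are tested as eight-point concentration series. Reactions contain 0.2 nM LmPYK E451W, 0.5 mM PEP, 0.1 mM ADP, 7 mM MgCl2 and 50 mM KCl at pH 7.2, run 1 h at room temperature, then read by PKLight luminescence.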
# [17] = molecular target: Pyruvate kinase PKM (Homo sapiens) (UniProt P14618); assay: qHTS Assay for Activators of Human Muscle Pyruvate Kinase (AID 954; active = well fitted curve in the direction sought with a large enough effect, not every such curve was filed as active); settings: purified human muscle pyruvate kinase, luciferase-coupled luminescence, 1 h; series mostly up to 57.5 µM
# How it was run: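 Human PKM2 activity is measured as ATP generation, detected by luciferase-coupled luminescence. The enzyme (0.1 nM) acts on 0.5 mM PEP and 0.1 mM ADP for 1 h at ambient temperature; data are normalized to uninhibited and full-inhibition wells.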
# [18] = molecular target: Alpha-galactosidase A (Homo sapiens) (UniProt P06280); assay: Counterscreen for Glucocerebrosidase Inhibitors: qHTS Assay for Human alpha-Galactosidase at pH 4.5 (AID 992); settings: purified enzyme, fluorogenic substrate; series mostly up to 76.9 µM
# How it was run: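 Quantitative HTS: compounds tested from 0.7 nM up to 77 uM against 2 nM enzyme with 80 uM 4-MU alpha-D-galactopyranoside. The 20 min room-temperature reaction is stopped with 1M NaOH/1M glycine, pH 10.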
# [19] = molecular target: alpha-glucosidase (Oryza sativa, rice) (UniProt Q653V4); assay: Counterscreen for Glucocerebrosidase Inhibitors: qHTS Assay for Rice alpha-Glucosidase at pH 5.0 (AID 997); settings: rice alpha-glucosidase enzyme activity; series mostly up to 76.9 µM
# How it was run: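 Rice alpha-glucosidase (4 nM final) with 400 uM 4-methylumbelliferyl-alpha-D-glucopyranoside in citrate buffer pH 5.0, 20 min at room temperature, stopped at pH 10; fluorescence 365/440 nm, compounds 0.7 nM–77 uM, AC50 from Hill fits.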
# [20] = molecular target: Ubiquitin carboxyl-terminal hydrolase 1 (Homo sapiens) (UniProt O94782); assay: Inhibitors of USP1/UAF1: Pilot qHTS (AID 504865); settings: purified USP1/UAF1, Ub-rhodamine cleavage fluorescence; series mostly up to 114 µM;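 also: rhodamine fluorescence freed from ubiquitin-rhodamine substrate followed over time; top concentration of the series differs between compounds; nearly all actives have a fitted effect of over 35% in size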
# How it was run: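 Enzyme-free wells gave the negative control, while test wells held 1nM USP1/UAF1 preincubated with compound for 15 min at room temperature. Ub-Rho at 150nM final started the reaction, and fluorescence at 480/540 nm was recorded kinetically.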
# [21] = measured here: cell count channel max response
# [22] = measured here: lipid channel max response
# DNA dC->dU-editing enzyme APOBEC-3G (Homo sapiens), sequence (Q9HC16 whole entry, looked up): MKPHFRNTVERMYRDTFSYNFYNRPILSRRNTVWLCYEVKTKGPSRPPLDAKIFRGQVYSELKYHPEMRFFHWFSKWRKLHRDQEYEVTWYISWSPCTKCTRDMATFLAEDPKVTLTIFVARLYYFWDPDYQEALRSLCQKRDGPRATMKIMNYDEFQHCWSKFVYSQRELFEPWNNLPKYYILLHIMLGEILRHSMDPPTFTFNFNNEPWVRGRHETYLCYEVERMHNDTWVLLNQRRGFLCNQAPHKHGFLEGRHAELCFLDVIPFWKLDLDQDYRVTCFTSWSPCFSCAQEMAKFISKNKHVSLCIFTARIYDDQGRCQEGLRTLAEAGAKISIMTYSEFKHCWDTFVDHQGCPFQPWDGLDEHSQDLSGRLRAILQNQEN
# Cytochrome P450 3A4 (Homo sapiens), sequence (P08684 whole entry, looked up): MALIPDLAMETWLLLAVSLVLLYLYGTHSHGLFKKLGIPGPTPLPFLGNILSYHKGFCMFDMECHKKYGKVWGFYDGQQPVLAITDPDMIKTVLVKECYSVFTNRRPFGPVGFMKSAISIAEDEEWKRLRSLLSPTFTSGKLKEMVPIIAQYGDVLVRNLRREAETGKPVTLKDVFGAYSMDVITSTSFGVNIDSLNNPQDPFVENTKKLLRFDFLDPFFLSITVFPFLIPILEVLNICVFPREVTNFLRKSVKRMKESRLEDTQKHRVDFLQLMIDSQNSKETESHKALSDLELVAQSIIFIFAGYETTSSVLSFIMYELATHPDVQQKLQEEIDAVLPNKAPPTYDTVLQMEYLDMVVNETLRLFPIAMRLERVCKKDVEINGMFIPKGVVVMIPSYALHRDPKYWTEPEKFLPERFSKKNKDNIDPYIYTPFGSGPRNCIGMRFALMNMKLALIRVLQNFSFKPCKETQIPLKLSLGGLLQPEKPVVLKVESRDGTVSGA
# Glucocorticoid receptor (Homo sapiens), sequence (P04150 whole entry, looked up, the tested form may be a part): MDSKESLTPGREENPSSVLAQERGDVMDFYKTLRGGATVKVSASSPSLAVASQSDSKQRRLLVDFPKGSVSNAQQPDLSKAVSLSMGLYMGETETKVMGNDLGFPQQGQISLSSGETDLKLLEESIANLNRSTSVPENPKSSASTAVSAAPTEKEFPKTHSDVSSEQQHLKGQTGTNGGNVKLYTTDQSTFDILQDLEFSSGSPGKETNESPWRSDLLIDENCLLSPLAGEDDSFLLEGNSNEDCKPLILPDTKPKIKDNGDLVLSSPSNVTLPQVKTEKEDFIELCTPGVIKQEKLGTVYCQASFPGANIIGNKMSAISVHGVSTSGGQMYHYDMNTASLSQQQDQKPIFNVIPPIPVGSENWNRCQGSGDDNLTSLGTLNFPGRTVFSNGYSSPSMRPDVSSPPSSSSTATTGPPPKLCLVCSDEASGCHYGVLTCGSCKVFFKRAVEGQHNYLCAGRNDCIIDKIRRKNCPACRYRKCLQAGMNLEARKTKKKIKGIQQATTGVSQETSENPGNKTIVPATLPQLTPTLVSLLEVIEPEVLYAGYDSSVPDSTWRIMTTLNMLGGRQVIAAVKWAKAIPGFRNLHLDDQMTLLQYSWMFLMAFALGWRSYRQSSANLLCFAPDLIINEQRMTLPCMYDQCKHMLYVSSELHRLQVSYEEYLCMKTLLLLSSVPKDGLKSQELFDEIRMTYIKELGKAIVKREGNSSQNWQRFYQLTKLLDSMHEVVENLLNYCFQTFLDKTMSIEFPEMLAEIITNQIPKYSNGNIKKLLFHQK
# 3',5'-cyclic-AMP phosphodiesterase 4B (Homo sapiens), sequence (Q07343 whole entry, looked up): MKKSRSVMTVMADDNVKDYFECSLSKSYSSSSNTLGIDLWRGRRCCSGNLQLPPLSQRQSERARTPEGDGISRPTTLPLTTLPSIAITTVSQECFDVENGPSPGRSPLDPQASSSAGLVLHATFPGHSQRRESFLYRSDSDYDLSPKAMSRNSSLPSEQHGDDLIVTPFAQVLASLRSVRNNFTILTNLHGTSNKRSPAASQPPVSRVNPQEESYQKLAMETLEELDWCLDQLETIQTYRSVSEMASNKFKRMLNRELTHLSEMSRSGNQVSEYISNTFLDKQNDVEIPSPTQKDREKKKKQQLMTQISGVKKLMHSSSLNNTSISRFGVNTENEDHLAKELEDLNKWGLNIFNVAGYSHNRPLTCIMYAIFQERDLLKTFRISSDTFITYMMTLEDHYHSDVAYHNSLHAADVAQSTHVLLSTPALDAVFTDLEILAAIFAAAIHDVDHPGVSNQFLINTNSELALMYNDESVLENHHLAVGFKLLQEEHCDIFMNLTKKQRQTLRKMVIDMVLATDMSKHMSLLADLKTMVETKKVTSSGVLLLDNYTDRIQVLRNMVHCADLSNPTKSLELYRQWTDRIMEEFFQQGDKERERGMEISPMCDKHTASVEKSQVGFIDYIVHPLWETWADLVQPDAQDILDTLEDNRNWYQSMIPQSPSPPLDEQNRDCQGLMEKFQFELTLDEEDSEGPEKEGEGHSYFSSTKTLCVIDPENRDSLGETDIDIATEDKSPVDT
# Cytochrome P450 1A2 (Homo sapiens), sequence (P05177 whole entry, looked up): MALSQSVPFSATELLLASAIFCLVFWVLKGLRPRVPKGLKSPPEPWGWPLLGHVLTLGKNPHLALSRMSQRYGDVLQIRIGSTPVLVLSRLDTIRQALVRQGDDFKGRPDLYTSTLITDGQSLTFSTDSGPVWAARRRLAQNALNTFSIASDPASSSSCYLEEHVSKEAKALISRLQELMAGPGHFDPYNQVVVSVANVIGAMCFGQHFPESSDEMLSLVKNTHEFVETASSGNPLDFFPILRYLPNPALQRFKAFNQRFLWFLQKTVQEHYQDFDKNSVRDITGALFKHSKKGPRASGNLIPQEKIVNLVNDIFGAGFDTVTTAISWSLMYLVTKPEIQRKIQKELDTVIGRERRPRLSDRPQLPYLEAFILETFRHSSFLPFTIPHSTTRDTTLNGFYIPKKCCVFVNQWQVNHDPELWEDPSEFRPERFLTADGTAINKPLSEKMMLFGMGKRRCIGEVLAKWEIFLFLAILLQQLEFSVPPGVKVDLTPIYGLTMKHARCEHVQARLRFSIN
# Alpha-galactosidase A (Homo sapiens), sequence (P06280 whole entry, looked up): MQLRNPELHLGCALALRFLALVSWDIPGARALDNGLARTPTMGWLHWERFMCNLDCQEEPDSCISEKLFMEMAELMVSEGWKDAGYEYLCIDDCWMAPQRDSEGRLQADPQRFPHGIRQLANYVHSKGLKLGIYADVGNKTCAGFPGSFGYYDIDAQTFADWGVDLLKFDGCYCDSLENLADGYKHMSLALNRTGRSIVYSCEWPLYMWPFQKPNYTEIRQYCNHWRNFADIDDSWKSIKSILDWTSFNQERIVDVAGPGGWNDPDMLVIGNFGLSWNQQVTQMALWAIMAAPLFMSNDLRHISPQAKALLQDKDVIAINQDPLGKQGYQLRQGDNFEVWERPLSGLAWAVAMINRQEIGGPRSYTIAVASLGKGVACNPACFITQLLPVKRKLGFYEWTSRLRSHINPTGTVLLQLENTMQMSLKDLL
# Guanine nucleotide-binding protein G(i) subunit alpha-1 (Homo sapiens), sequence (P63096 whole entry, looked up): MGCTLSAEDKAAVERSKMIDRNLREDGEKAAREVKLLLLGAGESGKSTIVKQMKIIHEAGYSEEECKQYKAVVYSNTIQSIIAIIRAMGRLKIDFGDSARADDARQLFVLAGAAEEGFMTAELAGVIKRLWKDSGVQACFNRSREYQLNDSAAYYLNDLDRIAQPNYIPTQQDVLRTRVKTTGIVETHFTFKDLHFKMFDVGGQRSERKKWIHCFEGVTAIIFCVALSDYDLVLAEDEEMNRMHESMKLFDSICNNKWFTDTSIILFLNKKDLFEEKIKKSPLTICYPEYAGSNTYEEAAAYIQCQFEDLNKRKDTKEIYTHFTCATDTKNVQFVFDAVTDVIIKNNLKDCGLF
# Ubiquitin carboxyl-terminal hydrolase 1 (Homo sapiens), sequence (O94782 whole entry, looked up): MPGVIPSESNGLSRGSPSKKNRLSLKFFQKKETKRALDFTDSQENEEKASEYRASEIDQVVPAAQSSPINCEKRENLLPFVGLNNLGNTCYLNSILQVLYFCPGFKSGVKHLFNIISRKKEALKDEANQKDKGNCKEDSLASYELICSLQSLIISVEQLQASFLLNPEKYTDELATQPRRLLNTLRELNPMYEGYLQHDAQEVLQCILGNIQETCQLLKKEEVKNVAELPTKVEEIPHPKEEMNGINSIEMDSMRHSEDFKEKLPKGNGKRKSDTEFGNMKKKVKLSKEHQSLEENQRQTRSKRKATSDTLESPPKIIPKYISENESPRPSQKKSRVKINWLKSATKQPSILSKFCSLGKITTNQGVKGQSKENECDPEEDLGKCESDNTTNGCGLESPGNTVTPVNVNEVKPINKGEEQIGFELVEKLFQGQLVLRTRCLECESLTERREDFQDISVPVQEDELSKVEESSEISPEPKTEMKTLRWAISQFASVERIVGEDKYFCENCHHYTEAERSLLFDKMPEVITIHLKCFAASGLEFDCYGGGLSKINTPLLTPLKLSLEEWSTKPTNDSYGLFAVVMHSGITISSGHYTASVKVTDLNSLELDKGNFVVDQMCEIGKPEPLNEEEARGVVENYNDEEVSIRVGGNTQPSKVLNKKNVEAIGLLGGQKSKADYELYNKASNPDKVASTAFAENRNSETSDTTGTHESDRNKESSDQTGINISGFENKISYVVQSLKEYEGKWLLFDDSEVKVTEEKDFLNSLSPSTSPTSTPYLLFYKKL
# Pyruvate kinase (Leishmania mexicana), sequence (Q27686 2-499 E452W): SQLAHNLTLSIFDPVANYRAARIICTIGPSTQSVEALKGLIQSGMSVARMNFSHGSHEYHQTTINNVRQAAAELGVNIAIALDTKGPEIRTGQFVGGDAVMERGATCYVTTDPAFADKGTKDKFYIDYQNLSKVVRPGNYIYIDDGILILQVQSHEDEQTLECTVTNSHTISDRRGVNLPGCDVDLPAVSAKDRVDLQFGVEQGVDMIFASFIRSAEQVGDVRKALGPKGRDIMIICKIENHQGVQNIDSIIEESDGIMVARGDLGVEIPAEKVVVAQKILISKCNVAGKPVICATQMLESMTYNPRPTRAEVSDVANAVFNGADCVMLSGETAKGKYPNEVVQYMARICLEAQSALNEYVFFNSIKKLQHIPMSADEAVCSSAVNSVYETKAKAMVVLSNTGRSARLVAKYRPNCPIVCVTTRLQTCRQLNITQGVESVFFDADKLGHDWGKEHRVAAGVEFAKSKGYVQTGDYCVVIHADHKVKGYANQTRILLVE
smiles,measurement,setting,value
CC(C)NC[C@H](O)c1ccc2ccccc2c1,"activity change, negative = inhibition",[1]; at 17.2 µM (top of the series),1.15% (inactive)
same,Potency,[2],10 µM (active) and 12.6 µM (active)
same,"activity change, negative = inhibition",[3]; at 17.2 µM (top of the series),-18.4% (inactive)
same,"activity, negative = inhibition",[4]; at 17.2 µM (top of the series),-5.4% (inactive)
same,Potency,[5],> 20.6 µM (inactive) and > 46 µM (inactive)
same,Potency,[6],> 20.6 µM (inactive) and > 46 µM (inactive)
same,Potency,[7],inactive
same,Potency,[8],inactive
same,"activity change, negative = inhibition",[9]; at 25.7 µM (top of the series),-2.39% (inactive)
same,"activity change, negative = inhibition",[9]; at 57.5 µM (top of the series),-0.481% (inactive)
same,max response,[9]; [21],2.13% and 8.48%
same,max response,[9]; [22],-2.74% and 9.7%
same,Potency,[10],inactive
same,Potency,[11],inactive
same,Potency,[12],inactive
S=C(S)O[C@@H]1C[C@@H]2C[C@H]1[C@@H]1CCC[C@H]21,"activity change, negative = inhibition",[1]; at 38 µM (top of the series),6.71% (inactive)
same,Potency,[2],inactive
same,"activity change, negative = inhibition",[3]; at 38 µM (top of the series),-4.29% (inactive)
same,"activity, negative = inhibition",[4]; at 38 µM (top of the series),-20.1% (inactive)
same,Potency,[5],> 46 µM (inactive)
same,Potency,[6],> 46 µM (inactive)
same,Potency,[7],inactive
same,outcome,[13],inactive
same,Potency,[14],inactive
same,Potency,[15],inactive
same,Potency,[16],inactive
same,outcome,[17],inactive
same,outcome,[18],inactive
same,outcome,[19],inactive
same,"activity change, negative = inhibition",[9]; at 57.5 µM (top of the series),-0.164% (inactive)
same,max response,[9]; [21],8.79%
same,max response,[9]; [22],9.53%
same,Potency,[10],inactive
same,Potency,[11],inactive
same,Potency,[12],inactive
CC(C)(C)NC[C@H](O)COc1cccc2[nH]c(=O)[nH]c12,"activity change, negative = inhibition",[1]; at 38 µM (top of the series),-7.21% (inactive)
same,Potency,[2],inactive
same,Potency,[6],> 46 µM (inactive)
same,Potency,[7],inactive
same,Potency,[8],inactive
same,outcome,[13],inactive
same,Potency,[15],inactive
same,Potency,[16],inactive
same,outcome,[17],inactive
same,outcome,[18],inactive
same,outcome,[19],inactive
same,"activity change, negative = inhibition",[9]; at 57.5 µM (top of the series),-4.86% (inactive)
same,max response,[9]; [21],-1.97%
same,max response,[9]; [22],-5.55%
same,Potency,[10],inactive
same,Potency,[11],inactive
same,Potency,[12],inactive
CN(C)CCCSC(=N)N,"activity change, negative = inhibition",[1]; at 17.2 µM (top of the series),2.97% (inactive)
same,"activity change, negative = inhibition",[3]; at 17.2 µM (top of the series),-13.3% (inactive)
same,"activity, negative = inhibition",[4]; at 17.2 µM (top of the series),-1.52% (inactive)
same,Potency,[6],> 20.6 µM (inactive) and > 46 µM (inactive)
same,Potency,[7],inactive
same,Potency,[8],inactive
same,"activity change, negative = inhibition",[9]; at 25.7 µM (top of the series),-2.91% (inactive)
same,"activity change, negative = inhibition",[9]; at 57.5 µM (top of the series),3.5% (inactive)
same,max response,[9]; [21],-7.27% and -5.75%
same,max response,[9]; [22],-5.95% and 13.8%
same,Potency,[20],inactive
same,Potency,[10],inactive
same,Potency,[11],inactive
same,Potency,[12],inactive
C[C@](N)(C(=O)O)c1ccc(-c2nn[nH]n2)cc1,Potency,[2],39.8 µM (active)
same,Potency,[5],> 46 µM (inactive)
same,Potency,[6],> 46 µM (inactive)
same,Potency,[7],inactive
same,"activity change, negative = inhibition",[9]; at 57.5 µM (top of the series),7.08% (inactive)
same,max response,[9]; [21],7.75%
same,max response,[9]; [22],14.3%
same,Potency,[20],inactive
same,Potency,[10],inactive
same,Potency,[11],inactive
same,Potency,[12],inactive
CC[N+](C)(CC)CCC[n+]1c(-c2ccccc2)c2cc(N)ccc2c2ccc(N)cc21,Potency,[2],12.6 µM (active)
same,"activity, negative = inhibition",[4]; at 17.2 µM (top of the series),-13.1% (inactive)
same,Potency,[6],> 20.6 µM (inactive)
same,Potency,[7],inactive
same,Potency,[8],inactive
same,Potency,[14],inactive
same,"activity change, negative = inhibition",[9]; at 25.7 µM (top of the series),0.117% (inactive)
same,max response,[9]; [21],-4.14%
same,max response,[9]; [22],-3.68%
same,Potency,[11],inactive
same,Potency,[12],inactive
